CTSL1 counter: blocks F. hepatica cathepsin L1 in PFM18AAP counter-screen | recombinant F. hepatica cathepsin L1, Z-Leu-Arg-MCA fluorescence | inhibition, % at 5.96 µM | hit rate 0.49% among 300,000 | AID 1906;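 active means inhibition above the mean of all tested compounds plus 3 SD, set per screening campaign, cut at about 17% in these data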
APOBEC3G inh: APOBEC3G (human) deaminase inhibition; Q9HC16; recombinant A3G, ssDNA deamination FAM/TAMRA fluorescence; inhibition, % at 20 µM; hit rate 0.28% among 330,000; AID 493012;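 active means inhibition of at least 40% at 20 µM, with no more than 30% in the related APOBEC3A deaminase screen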
Target sequence (Q9HC16 whole entry, looked up): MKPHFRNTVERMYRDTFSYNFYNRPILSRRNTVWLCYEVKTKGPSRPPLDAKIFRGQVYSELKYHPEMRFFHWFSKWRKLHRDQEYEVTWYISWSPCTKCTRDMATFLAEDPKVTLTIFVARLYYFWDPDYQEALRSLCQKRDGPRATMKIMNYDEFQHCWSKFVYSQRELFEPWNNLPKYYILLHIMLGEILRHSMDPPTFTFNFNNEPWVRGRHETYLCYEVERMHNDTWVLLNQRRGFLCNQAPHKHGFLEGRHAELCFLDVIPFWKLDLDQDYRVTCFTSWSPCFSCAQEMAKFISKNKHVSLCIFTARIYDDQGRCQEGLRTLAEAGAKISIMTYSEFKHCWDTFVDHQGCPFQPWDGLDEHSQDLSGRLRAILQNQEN
sPLA2-III inh: Blocks human group III sPLA2 activity; Q9NZ20; QFRET BODIPY PC-A2 liposome hydrolysis, fluorescence; hit rate 0.56% among 370,000; inhibition, % at 12.2 µM;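 active means inhibition above mean plus 3 SD of compounds lying within the high and low control bounds, cut at about 19% in these data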
NALP1 inh: blocks the NALP1 inflammasome reconstituted in yeast; S. cerevisiae NALP1/ASC/caspase-1 growth, X-gal OD620, 72 h; inhibition, % at 10 µM; hit rate 0.61% among 280,000; in the data active means inhibition mostly above about 24%, no sharp cut-off; inactive means mostly below about 32%
A3A deaminase: blocks human APOBEC3A ssDNA deamination | inhibition, % at 20 µM | hit rate 0.41% among 330,000 | recombinant A3A, FAM/TAMRA ssDNA deamination fluorescence;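 active means at least 40% inhibition at 20 µM here, with at most 30% in a related deaminase screen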
Target sequence (P31941 whole entry, looked up): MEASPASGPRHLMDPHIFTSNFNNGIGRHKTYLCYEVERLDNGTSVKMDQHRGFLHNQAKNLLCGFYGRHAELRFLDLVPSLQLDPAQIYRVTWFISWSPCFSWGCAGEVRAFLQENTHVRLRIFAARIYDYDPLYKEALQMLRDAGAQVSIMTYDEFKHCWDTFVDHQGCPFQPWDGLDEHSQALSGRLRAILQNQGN
APOBEC3A confirm: APOBEC3A (human) deaminase inhibition, confirmed | shares compounds with A3A deaminase | recombinant A3A, ssDNA deaminase UDG fluorescence assay | inhibition, % at 20 µM | hit rate 63% among 1,400;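 active means inhibition reaching a set limit, 80% of the first screen's cutoff, at 20 µM in any replicate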
UDG A3A counter: inhibits UDG, flagging false APOBEC3A inhibitors; inhibition, % at 20 µM; 1,000 tested, under 10 active; AID 504714; shares compounds with A3A deaminase; UDG counterscreen, FAM/TAMRA uracil oligo fluorescence; call rule not given here
Each line names hits and unclear results; the compound was inactive in the other large screens (follow-up assays come after a bar, where shown). Compounds with a hit are over-represented: about 2% of the library has one in this group of screens.

COc1ccc(C#CCN(Cc2ccc(OC)cc2OC)C(N)=NC(=O)CCc2ccccc2)cc1	none (no result: CTSL1 counter, APOBEC3G inh, NALP1 inh, A3A deaminase)
CC(C)CN(C(=O)COC(=O)c1cc2c(s1)CCC2)C1CCS(=O)(=O)C1 (centres undefined)	A3A deaminase 45.0 | APOBEC3A confirm 44.4
CC(C)N1CC(O)=C(c2ccccc2)C1=N	A3A deaminase 73.9 | APOBEC3A confirm inactive | UDG A3A counter inactive
CCOc1ccc2[nH]c(=O)c(CN(Cc3cccs3)C(CC)c3nnnn3C(C)(C)CC)cc2c1 (centres undefined)	none (no result: CTSL1 counter, APOBEC3G inh, A3A deaminase)
C[C@H]1[C@H](NC(=O)c2ccc(Cl)c(Cl)c2)CC[C@@]23CCCN2C(=O)CCC[C@@H]13	none (no result: CTSL1 counter, APOBEC3G inh, NALP1 inh, A3A deaminase)
O=C(Nc1ccc(Nc2ccccc2)cc1)c1cc([N+](=O)[O-])ccc1Cl	none
O=C(CNC(=O)c1cccc(F)c1)OCC(=O)N1CCCCC1	A3A deaminase 41 | APOBEC3A confirm inactive
CC(COc1ccc(CC#N)cc1)CN1CCC(C(O)(c2ccccc2)c2ccccc2)CC1 (centres undefined)	none (no result: CTSL1 counter, APOBEC3G inh, NALP1 inh, A3A deaminase)
O=C(c1cc([N+](=O)[O-])ccc1N1CCOCC1)N1CCN(c2ccc([N+](=O)[O-])cc2)CC1	A3A deaminase 56 (no result: NALP1 inh) | APOBEC3A confirm inactive
COC(=O)C1=C(C)N(Cc2ccccc2)C(=NCc2ccccc2)N[C@H]1c1cccc(C(F)(F)F)c1	none (no result: CTSL1 counter, sPLA2-III inh, NALP1 inh)
CCCCc1c(CCC)c(=N)c2ccccc2n1C	A3A deaminase 41.9 | APOBEC3A confirm 82.7 | UDG A3A counter inactive
CC(C)COC(=O)N1CCCC1C(=O)Nc1nccs1 (centres undefined)	A3A deaminase 53.9 | APOBEC3A confirm inactive
O=C(COc1ccccc1Cl)N1CCN(c2ccccn2)CC1	A3A deaminase 42 (no result: NALP1 inh) | APOBEC3A confirm inactive
O=S(=O)(c1ccccc1F)N1CCC(c2nc3ccccc3o2)CC1	none (no result: CTSL1 counter, APOBEC3G inh, NALP1 inh, A3A deaminase)
COCCCNC(=O)CCc1c(C)nc2c(-c3ccc(F)cc3)c(C)nn2c1C	none (no result: NALP1 inh)
Cc1ccccc1NC(=O)CSc1ccsc1[N+](=O)[O-]	A3A deaminase 48 | APOBEC3A confirm 42
Cc1cc(C)c(S(=O)(=O)c2ccccc2)c(=O)[nH]1	none
O=C(COC(=O)CNC(=O)c1ccccc1Cl)Nc1cc(C(F)(F)F)ccc1Cl	none (no result: CTSL1 counter, NALP1 inh)
CCC(C)NS(=O)(=O)c1ccc(OCC(=O)Nc2ccc3c(c2)OCO3)cc1 (centres undefined)	NALP1 inh 41.3
COc1ccc(-n2ncc3c(=O)n(CC(C)=O)cnc32)cc1	A3A deaminase 42.8 | APOBEC3A confirm inactive | UDG A3A counter inactive
NS(=O)(=O)c1ccc(NC(=O)CSc2nc3ccccc3c(=O)n2-c2ccc(Br)cc2)cc1	none (no result: CTSL1 counter, APOBEC3G inh, NALP1 inh, A3A deaminase)
COC(=O)N/N=C(C)\C=C\c1ccco1	A3A deaminase 48.8 | APOBEC3A confirm inactive
Cc1ccnc(NS(=O)(=O)c2ccc(NC(=O)Cc3cccs3)cc2)n1	A3A deaminase 54 (no result: sPLA2-III inh) | APOBEC3A confirm 61 | UDG A3A counter inactive
Cc1ccc(N2C(=O)CC(Sc3ncn[nH]3)C2=O)cc1C (centres undefined)	NALP1 inh 40
O=C(Nc1ccc(Br)cc1)c1cccc(-n2cnnn2)c1	A3A deaminase 51 | APOBEC3A confirm inactive | UDG A3A counter inactive
CCC1Sc2ccc(S(=O)(=O)CCC(=O)N3CCc4ccccc43)cc2NC1=O (centres undefined)	A3A deaminase 66.4 | APOBEC3A confirm inactive | UDG A3A counter inactive
CCN1CCN(c2ccc(S(=O)(=O)N3CCCCC3)cc2NC(=O)COc2cc(C)ccc2Cl)CC1	A3A deaminase 56.8 (no result: sPLA2-III inh, NALP1 inh) | APOBEC3A confirm 72.7 | UDG A3A counter inactive
C[N+]1(CCOC(=O)C2(c3ccccc3)CCCC2)CCCCC1	A3A deaminase 64 | APOBEC3A confirm 63 | UDG A3A counter inactive
CCCC[n+]1ccn(-c2nc3c([N+](=O)[O-])cccc3n2C)c1	A3A deaminase 68.1 (no result: CTSL1 counter) | APOBEC3A confirm 78.0
Cc1noc(C)c1S(=O)(=O)N1CCC(C(=O)NC2CCN(Cc3ccccc3)CC2)CC1	NALP1 inh 39
CCN1CCN(c2ccc(S(=O)(=O)N3CCCCC3)cc2NC(=O)COc2ccc(F)cc2Cl)CC1	A3A deaminase 55.9 | APOBEC3A confirm 52.9 | UDG A3A counter inactive
O=C(N/N=C1\CCSc2ccc(F)cc21)c1cccnc1	none
COc1ccc(-c2nc(CSCC(=O)NC3CCCc4ccccc43)c(C)o2)cc1OC (centres undefined)	none
CN(c1ccc(NC(=O)Cc2c[nH]c3ccccc23)cc1)c1ccccn1	none (no result: CTSL1 counter, APOBEC3G inh, NALP1 inh, A3A deaminase)
COc1ccc(OC)c(C(=O)COC(=O)CNC(=O)C2CCCCC2)c1	CTSL1 counter 33
COc1ccc2c(c1)CCCN2C(=O)C1CCCN(S(=O)(=O)c2ccccc2)C1 (centres undefined)	none (no result: CTSL1 counter, APOBEC3G inh, NALP1 inh, A3A deaminase)
O=C(NC1CCN(Cc2ccccc2)CC1)C1CCN(S(=O)(=O)c2ccccc2)CC1	none
CCOc1ccc(NC(=O)/C=C/c2ccccc2)c([N+](=O)[O-])c1	none
Cc1ccc2oc(=O)c3cc(C(=O)N4CCN(C(=O)c5ccco5)CC4)sc3c2c1	none (no result: sPLA2-III inh)
CC(C)(C)CSc1nnc(-c2cccnc2)n1Cc1ccccc1	none (no result: CTSL1 counter, APOBEC3G inh, NALP1 inh, A3A deaminase)
COc1ccc(C(=O)OCC[N+]2(C)CCCCC2)cc1	A3A deaminase 64 | APOBEC3A confirm 78 | UDG A3A counter inactive
C[N+](C)(C)CCOC(=O)C1(c2ccccc2)CCCC1	A3A deaminase 60 | APOBEC3A confirm 76 | UDG A3A counter inactive
CC1(C)CC(=O)C(C(=O)C2CCN(S(=O)(=O)c3ccccc3)CC2)C(=O)C1	A3A deaminase 47.0 | APOBEC3A confirm inactive | UDG A3A counter inactive
CC(C)C[C@H](NC(=O)N1CC(=O)Nc2ccccc21)C(=O)N[C@H](Cc1c[nH]c2ccccc12)C(=O)O	CTSL1 counter 38
CN(Cc1cccnc1)Cc1cn(Cc2ccccc2)nc1-c1ccc2c(c1)OCO2	none
Cc1cc(Nc2ccccc2)nc(NCc2ccccc2)n1	none
CC/C(=N\NS(C)(=O)=O)c1ccccc1	NALP1 inh 44
Cc1cc(N2CCC(C(=O)NC3CC3)CC2)nc(-c2ccccc2)n1	none
CCCC1CCC2(CCCN2CCOC(=O)Nc2cccc(Cl)c2)CC1 (centres undefined)	none (no result: CTSL1 counter, APOBEC3G inh, NALP1 inh, A3A deaminase)
COCc1cc(C)nc(N2CCN(Cc3ccccc3)CC2)c1C#N	NALP1 inh 41, A3A deaminase 72 | APOBEC3A confirm 66 | UDG A3A counter inactive
CCC[N+]1(CC#CC2(O)CCCCC2)CCOCC1	A3A deaminase 74.0 | APOBEC3A confirm 82.3 | UDG A3A counter inactive
C/C(=N\OCC(=O)N/N=C/c1ccc(C)cc1O)c1cccs1	A3A deaminase 51 | APOBEC3A confirm inactive | UDG A3A counter inactive
COC(=O)C1=C(C)N(Cc2ccccc2)C(=NCC(C)C)N[C@H]1c1cccc(C(F)(F)F)c1	A3A deaminase 48.5 (no result: CTSL1 counter, sPLA2-III inh, NALP1 inh) | APOBEC3A confirm 74.8 | UDG A3A counter inactive
